Screening results: PubChem, National Center for Advancing Translational Sciences (NCATS)
Hits are enriched below; roughly 18% of the tested compounds scored in any of these assays.
CtBP-E1A inh: CtBP/E1A binding inhibition; AlphaScreen GST-E1A/His-CtBP binding, 1536-well; stronger effect = lower value; activity change, % (no concentration beside the values); hit rate 0.49% among 340,000; in the data active = activity change below about -65%; inconclusive = mostly about -30% to -63%
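Protein mix (5X: 125 nM each GST-E1A, His-CtBP) was incubated with pinned compound 2 h at 37 deg C in dark, in 50 mM Tris pH 8.0 buffer with 300 mM NaCl. Glutathione donor and nickel acceptor beads followed; AlphaScreen signal read after 1 h.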
DT40 TDP1 no CPT: qHTS for Inhibitors of human tyrosyl-DNA phosphodiesterase 1 (TDP1): qHTS in cells in absence of CPT. hit rate 15% among 420,000. AID 686978, 2013. Potency, µM (highest dose often 46.2 µM), without a hit: at the highest dose activity change, negative = growth inhibition, actives largely listed as inhibitors. DT40 Tdp1-/- hTDP1 cells, no CPT, ATP luminescence, 48 h; note: potency is the fitted concentration of half-maximal effect; nearly all actives have a fitted effect of over 55% in size
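Camptothecin absent (DMSO only). Human TDP1-complemented DT40 knockout cells, 400 cells/well, 37 °C for minimum 48 hr; ATP measured via CellTiter-Glo, 30 min dark incubation, luminescence.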
Six1-Eya2 blk: inhibitors of human Six1/Eya2 interaction; Q15475+O00167; AlphaScreen GST-Six1/His-Eya2 binding, biochemical; stronger effect = lower value; activity change, % (test concentration not listed); hit rate 0.56% among 360,000; AID 651725; in the data active = activity change below about -65%; inconclusive = mostly about -30% to -63%
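Six1/Eya2 binding was read as AlphaScreen signal after compounds were pinned into GST-Six1 plus His-tagged Eya2 (5X stock 250/500 nM) in pH 8.0 Tris/NaCl/TCEP buffer, beads added, then incubated 1 h, 37 C, dark.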
IL1B secr inh: inflammasome signaling inhibition, IL-1 beta readout | THP-1 LPS/ATP IL-1B secretion, AlphaLISA, 16 h; stronger effect = lower value | activity change, % at 57.5 µM | hit rate 4.7% among 360,000; in the data active = activity change below about -50%; inconclusive = mostly about -30% to -49%
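THP-1 cells pretreated 1 hr with compounds (up to 57.5 uM final), then stimulated with LPS (250 ng/mL final) plus ATP (1.25 mM final); secreted IL-1B measured by AlphaLISA after 16 hr, decreased signal indicating inhibition.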
TDP1 cell CPT: growth inhibition of DT40 Tdp1-/-;hTDP1 cells with camptothecin (screen for TDP1 inhibitors). chicken DT40 Tdp1-/-;hTDP1 cells + 20 nM CPT, ATP luminescence, 48 h. Potency, µM (highest dose often 46.2 µM), inactives show top-dose activity change, negative = growth inhibition, hits mostly inhibitors. hit rate 12% among 420,000; note: potency is the fitted concentration of half-maximal effect; nearly all actives have a fitted effect of over 55% in size
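Chicken DT40 Tdp1-/- cells complemented with human TDP1, 400 cells/well, exposed to compounds plus 20 nM camptothecin for at least 48 h at 37 C; viability read as ATP content by CellTiter-Glo luminescence.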
TDP1 inh: blocks human tyrosyl-DNA phosphodiesterase 1. recombinant TDP1, AlphaScreen DNA substrate cleavage. Potency, µM (top dose mostly 130 µM), for inactives: top-dose activity change, negative = inhibition, usual class: inhibitors. hit rate 0.28% among 350,000; note: potency is the fitted concentration of half-maximal effect; nearly all actives have a fitted effect of over 40% in size
Target sequence (Q9NUW8 whole entry, looked up): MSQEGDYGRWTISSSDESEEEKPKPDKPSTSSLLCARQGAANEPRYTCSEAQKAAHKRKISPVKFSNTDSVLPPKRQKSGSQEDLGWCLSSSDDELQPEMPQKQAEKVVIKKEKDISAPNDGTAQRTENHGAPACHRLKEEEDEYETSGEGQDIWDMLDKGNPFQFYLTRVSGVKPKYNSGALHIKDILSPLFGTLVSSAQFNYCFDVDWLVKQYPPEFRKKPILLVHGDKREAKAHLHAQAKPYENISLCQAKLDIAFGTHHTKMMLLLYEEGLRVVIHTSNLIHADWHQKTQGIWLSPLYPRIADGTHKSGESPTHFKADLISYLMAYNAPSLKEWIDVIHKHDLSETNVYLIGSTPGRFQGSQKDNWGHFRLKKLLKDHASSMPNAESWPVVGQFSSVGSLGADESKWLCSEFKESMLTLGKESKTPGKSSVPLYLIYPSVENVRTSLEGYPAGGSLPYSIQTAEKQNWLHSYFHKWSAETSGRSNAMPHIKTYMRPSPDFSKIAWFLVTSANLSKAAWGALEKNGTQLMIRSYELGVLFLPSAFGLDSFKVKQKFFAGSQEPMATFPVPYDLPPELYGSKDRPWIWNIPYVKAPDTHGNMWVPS
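E. coli-derived human Tdp1, 1 nM final. Cpd preinc 15 min RT; substrate 15 nM final, 5 min RT; AS bead mix 10 ug/ml final, 10 min RT. Signal loss = tyrosine-FITC cleavage. No-enzyme wells = max signal.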
Starred values were filed as active, the others as inactive; i = inactive; u = inconclusive; x = not tested or not shown; [ ] = another dose, or the depositor's remark. Unless noted, calls come from the whole dose curve; as a rule, active = well fitted curve in the direction sought with a large enough effect; inconclusive = small, poorly fitted or top-dose-only effect, or another doubt; inactive = no such curve, though single readings can be large; an effect the other way counts as inactive or inconclusive. % is set by controls: 0 for no effect and ±100 for the full control effect.

SMILES	CtBP-E1A inh	DT40 TDP1 no CPT	Six1-Eya2 blk	IL1B secr inh	TDP1 cell CPT	TDP1 inh
CC(C)CN(C(=O)COC(=O)c1cc(=O)[nH]c2ccccc12)c1c(N)n(Cc2ccccc2)c(=O)[nH]c1=O	2	7%	3	1	1%	x
Cc1ccnc(NCc2ccc(Cl)cc2)c1	6	u	-1	-58*	u	4%
CC1CC(C)CN(C(=O)CSCC(=O)O)C1 (centres undefined)	2	2%	7	-2	4%	x
CCN(CC)c1ccc2cc(-c3nc(-c4cc(OC)c(OC)c(OC)c4)no3)c(=O)oc2c1	x	10µM*	x	x	21µM*	3%
CC(CNC(=O)COc1ccc2c(c1)OCO2)c1ccccc1 (centres undefined)	-1	-13%	-4	-5	-16%	1%
COc1cc(CNc2ccc3[nH]c(=O)[nH]c3c2)ccc1OCC(=O)NC(C)(C)C	-14	u	-7	-16	u	7%
CCOc1ccc2[nH]c(=O)c(CN(CCN3CCCC3)C(=S)Nc3ccccc3OC)cc2c1	-1	-19%	-9	-62*	-29%	3%
C=C(C)[C@H]1CC=C(C)C(=O)C1	4	13%	0	25	-1%	0%
COc1ccccc1NC(=O)CSc1nc2ncccc2[nH]1	0	-14%	-3	7	-7%	1%
Cc1cccc(OCC(=O)Nc2cccc(C(=O)OCc3cc(=O)n4c(C)csc4n3)c2)c1	x	u	x	x	u	4%
Cc1ccc(C2C(N)C(=O)N2c2ccc(C)cc2)cc1 (centres undefined)	4	11%	1	2	14%	x
COc1cccc(Nc2nc(C(N)Cc3ccc(C(F)(F)F)cc3)cs2)n1 (centres undefined)	-7	12µM*	-8	u	9.2µM*	x
O=C(NCCc1c[nH]c2ccccc12)C(=O)c1c[nH]c2ccccc12	x	15µM*	-25	-18	u	9%
Cc1ccc(NC(=O)c2ccccc2NS(=O)(=O)c2ccc(F)cc2)cc1S(=O)(=O)N1CCCCC1	-7	12µM*	-9	-23	16µM*	3%
COc1ccc(N=C2NC(=O)/C(=C\C=C\c3ccco3)S2)cc1	-13	u	-21	-63*	u	3%
Cc1csc(NC(=O)CSc2nnc3c4ccccc4nc(C(C)(C)C)n23)n1	11	5.8µM*	-9	30	4.6µM*	5%
CNC(=O)/C(C#N)=C/c1c(N2CCCCCC2)nc2ccccn2c1=O	-1	-8%	-1	-26	-12%	x
COC(=O)C1C(c2ccccc2)C(C(=O)OCc2ccco2)C1c1ccccc1 (centres undefined)	13	u	4	-11	u	2%
COC(=O)COc1cccc2c(=O)n(CC(=O)N3CCCc4ccccc43)ccc12	0	-16%	1	-3	8%	10%
Cc1ccn2c(Nc3ccc4c(c3)OCO4)c(-c3ccc(N(C)C)cc3)nc2c1	x	u	x	x	13µM*	12%
O=C1CC[C@@H]2CC3(C[C@@H]4CCN1[C@H]24)Nc1cc(Cl)ccc1NC3=NC1CCCCC1 (some centres undefined)	2	-22%	2	-13	0%	x
O=c1[nH]c2ccc([N+](=O)[O-])cc2[nH]1	-3	-1%	0	7	10%	x
NC(=O)C1CCCN(C(=O)CNC(=O)C23CC4CC(CC(C4)C2)C3)C1 (centres undefined)	6	0%	2	3	-11%	-15%[0.505 µM]
Cn1c(N/N=C/c2c[nH]c3ccccc23)nc2ccccc21	-16	u	-29	-98*	u	12%
CC1(C(=O)Nc2cccc(C#N)c2)CCN1C(=O)Cc1ccc(-c2ccccc2)cc1 (centres undefined)	-1	2.6µM*	-5	0	4.1µM*	x
SMILES	CtBP-E1A inh	DT40 TDP1 no CPT	Six1-Eya2 blk	IL1B secr inh	TDP1 cell CPT	TDP1 inh
CC(=O)NCCNC(=O)Cn1nnc(-c2ccccc2)c1COc1ccc2ccccc2c1	-5	u	2	25	u	x
Cc1cc2nc(-c3ccc[nH]c3=O)n(Cc3ccc(F)cc3)c2cc1C	-6	-21%	-4	-21	-13%	x
CN(C)CCNc1ncnc2c1ncn2[C@H]1CN(C)C[C@@H](CO)O1	10	-13%	8	9	5%	x
O=C1C=C(c2ccc(F)cc2OCc2ccccc2)C[C@@H](c2ccc3c(c2)OCO3)C1	3	u	1	-29	u	2%
COc1ccc(Cl)cc1NC(=O)CSC1=Nc2ccccc2C2=NC(CC(=O)NC3CCCCC3)C(=O)N12 (centres undefined)	x	-93%	x	x	18µM*	-2%[12.3 µM]
CC1=C(C(=O)Nc2ccccc2C)C(c2ccccn2)n2nc(SCc3ccccc3F)nc2N1 (centres undefined)	x	10µM*	x	x	6.5µM*	6%
COCCNc1nnc(SCC(=O)Nc2cc(-c3ccccc3)nn2-c2ccccc2)s1	-1	16µM*	2	-3	26µM*	5%
COc1ccc(NC(=O)N2CCCC2C(=O)NCc2ccc(F)cc2)cc1 (centres undefined)	5	-29%	5	-1	-2%	1%[56.1 µM]
CC1CCN(C(=O)CN(c2ccc3c(c2)OCCO3)S(=O)(=O)c2ccccc2)CC1	7	u	5	-16	-5%	10%
CC(=O)c1cccc(Nc2c3c(nc4ccccc24)CCC3)c1	4	2.1µM*	5	68	2.1µM*	x
Cc1ccc2c(c1)c1c(n2CC(O)Cn2c(C)nc3ccccc32)C(=O)CCC1 (centres undefined)	1	18µM*	3	-2	26µM*	9%
COc1ccc(-c2nc(-c3ccccn3)nc(N3CCN(C)CC3)c2C#N)cc1	u	1%	-1	u	-2%	7%
O=C(NCCC1=CCCCC1)C1CCN(c2nc3ccccc3o2)CC1	4	-29%	1	11	u	2%
CC1(C(=O)N2Cc3ccccc3C2)CCN1C(=O)C1(c2ccc(Cl)cc2)CC1 (centres undefined)	6	u	-11	-17	16µM*	x
CCOC(=O)CNC(=O)C1c2cc(OC)c(OC)cc2C(=O)N(C)C1c1ccccc1F (centres undefined)	6	-12%	1	6	-7%	0%
Cc1ccc(Nc2nc(-c3sc(C)nc3C)cs2)cc1	x	0.58µM*	-2	71	0.92µM*	10%
CC(C)(C)OC(=O)NCCCC[C@H](NC(=O)c1nc[nH]c1C(=O)NCc1ccc(CNC(=O)OC(C)(C)C)cc1)C(=O)OC(C)(C)C	1	16µM*	-5	-17	u	x
O=C(Oc1cc(=O)oc2c1c(=O)n1c3c(cccc23)CC1)c1ccc(F)cc1	22	23µM*	5	x	-26%	7%
CCC(=O)N1CCc2cc(S(=O)(=O)NCCC(=O)NC3CCCc4ccccc43)ccc21 (centres undefined)	-16	u	-12	-11	u	0%
